Source: PubChem
GRK2 aptamer HTS = compounds blocking aptamer binding on GRK2 – biochemical, human GRK2, bead flow cytometry, HTS, primary screen; FAM-aptamer displacement from GRK2; inhibition of aptamer binding, % at 10 µM; 330,000 tested, 0.59% active;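 active means inhibition of aptamer binding above 40%, roughly 3 SD of noise, on plates passing a quality check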;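 further: median bead fluorescence of bound FAM aptamer so fluorescent compounds give negative values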
Target sequence (P25098 whole entry, looked up): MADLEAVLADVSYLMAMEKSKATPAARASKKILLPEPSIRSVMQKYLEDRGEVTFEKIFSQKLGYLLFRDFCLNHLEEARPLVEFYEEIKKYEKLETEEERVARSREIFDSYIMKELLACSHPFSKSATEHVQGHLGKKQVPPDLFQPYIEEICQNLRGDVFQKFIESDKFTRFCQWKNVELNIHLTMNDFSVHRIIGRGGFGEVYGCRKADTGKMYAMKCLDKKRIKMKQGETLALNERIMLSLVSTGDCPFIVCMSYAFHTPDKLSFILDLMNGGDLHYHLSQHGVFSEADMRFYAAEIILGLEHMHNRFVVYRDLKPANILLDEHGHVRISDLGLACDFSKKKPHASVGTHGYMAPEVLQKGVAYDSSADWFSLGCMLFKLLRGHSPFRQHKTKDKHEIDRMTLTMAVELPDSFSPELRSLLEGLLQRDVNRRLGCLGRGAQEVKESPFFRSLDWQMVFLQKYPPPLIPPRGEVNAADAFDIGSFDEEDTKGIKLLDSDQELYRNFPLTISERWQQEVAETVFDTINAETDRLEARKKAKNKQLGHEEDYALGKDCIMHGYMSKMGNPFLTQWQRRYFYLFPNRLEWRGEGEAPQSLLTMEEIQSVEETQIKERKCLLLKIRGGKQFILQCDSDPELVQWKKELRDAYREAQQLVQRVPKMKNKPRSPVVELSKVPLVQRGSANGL
MEKK3 PB1 HTS = modulators of MEKK3-MEK5 PB1 binding, primary screen, biochemical, wildtype MEKK3, multiplex bead flow cytometry, Alexa488-MEK5 | Mitogen-activated protein kinase kinase kinase 3 (Homo sapiens), Q99759 | bead-based flow cytometry, Alexa488-MEK5 binding to MEKK3; actives lie on both sides; 0 = blocked by unlabeled MEK5, 100 = vehicle | binding response (% of control), % at 10 µM | 290,000 tested, 1.4% active;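 active means binding response more than 3 SD above or below the average of its plate-row segment, actives on both sides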;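 further: Alexa488 bead fluorescence after subtracting the streptavidin-only scavenger bead signal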
MEKK2 WT-MEK5 = modulators of MEK5 binding to wildtype MEKK2, primary screen, biochemical, multiplex bead flow cytometry, Alexa488-MEK5; Alexa488-MEK5 binding to MEKK2 WT; actives lie on both sides; Mitogen-activated protein kinase kinase kinase 2 (Homo sapiens), Q9Y2U5; binding response (% of control), % at 10 µM; 290,000 tested, 1.1% active; in the data active means binding response below about 67% or above about 130%
MEKK2 mut-MEK5 = MEK5 binding signal on mutant MEKK2 PB1, primary screen, biochemical, multiplex bead flow cytometry, Alexa488-MEK5 | Alexa488-MEK5 binding to MEKK2 mutant | 290,000 tested, 0.35% active | AID 1530, 2009 | percent response, % at 10 µM; in the data active means percent response above about 24%, passing the limit was not always enough
* = called active by the depositor; · = no result shown; [ ] = remark or other dose. Sampled rows, rich in hits. Any-hit rate of the full collection: about 2.5%.

SMILES | GRK2 aptamer HTS | MEKK3 PB1 HTS | MEKK2 WT-MEK5 | MEKK2 mut-MEK5
COc1cc(CNC2CCCCCCC2)cc(Cl)c1OCC(N)=O | 0 | 98 | 105 | 0
Cc1ccc(C(C)C)c(OCC(=O)Nc2ccc3c(c2)nc(CCN2CCCCC2)n3C)c1 | 0 | 103 | 141* | 12
Cc1ccc(NC(=S)Nc2ccc(S(=O)(=O)N3CCOCC3)cc2)cc1S(=O)(=O)N1CCOCC1 | 0 | 110 | 101 | -5
Cc1nnc(NC(=O)CSc2nccn2Cc2ccc(F)cc2)s1 | 42* | 103 | 105 | 0
COc1ccc(S(=O)(=O)N2N=C(c3ccc(NS(C)(=O)=O)cc3)CC2c2ccco2)cc1 (stereo not drawn) | 2 | 101 | 84 | 4
CCOC(=O)C1C(=O)C=C(/C=C/c2ccc(N(C)C)cc2)CC1c1ccccc1 (stereo not drawn) | 0 | 129 | 42* | 51*
Cc1cc(C)cc(NS(=O)(=O)c2ccc3[nH]c(=O)ccc3c2)c1 | 1 | 112 | 112 | 16
COc1cc2oc3ccc(C#Cc4ccc(N)cc4)cc3c(=O)c2cc1OC | 2 | 108 | 106 | 6
O=C(NCC[C@@H]1C[C@@H]2C=C[C@H]1C2)c1cc(COc2ccc(F)cc2F)on1 | 0 | 99 | 106 | -3
CCOc1ccc2nc(N(CCN(C)C)C(=O)c3cc4ccccc4cc3OC)sc2c1 | 2 | 104 | 137* | 21
CN(C)c1ccc(NC(=O)CN2CCC(NC(=O)C3CCCCC3)CC2)cc1 | 0 | 103 | 137* | 30*
CN(c1ccc(OCC(=O)NC2CCC(O)CC2)cc1)S(=O)(=O)c1ccc(Cl)cc1 (stereo not drawn) | 14 | · | · | ·
O=C(CSc1nc(C2CCCCC2)n(-c2ccccc2)n1)NCC(F)(F)F | 0 | 145* | 107 | 0
N#C/C(=C/c1cn(-c2ccccc2)nc1-c1cccc(OCc2ccc(F)cc2)c1)C(=O)NCCCn1ccnc1 | 1 | 172* | 131 | 3
COc1ccc(CNCCC(c2ccc(F)cc2)c2ccc(OC)cc2)cc1 (stereo not drawn) | 0 | 100 | 140* | 3
COc1ccccc1N1C(=N)S/C(=C\c2ccc(-c3ccccc3C(=O)O)o2)C1=O | 44* | 98 | 97 | -2
COc1ccc2cc3c(N)nn(C(=O)c4ccc(Cl)c([N+](=O)[O-])c4)c3nc2c1 | 57* | 104 | 89 | -2
CCCN1CCN(S(=O)(=O)c2ccc(-n3cnnn3)cc2)CC1 | 0 | 98 | 103 | 3
CCOC(=O)CN(C(=O)COc1nc(-c2ccccc2)cc(C)c1C#N)c1ccccc1C | 0 | 94 | 91 | -7
Cc1ccc(C(=O)c2cc([N+](=O)[O-])ccc2N2CCOCC2)cc1C | 2 | 144* | 111 | 1
O=C(/C(=C\c1ccccc1)c1nc2ccccc2[nH]1)c1ccc(Cl)cc1 | 4 | 93 | 5.0* | 5
COc1cccc(NC(=O)N2CCCC2C(=O)NCc2ccc(Cl)cc2)c1 (stereo not drawn) | 6 | 111 | 113 | 12
COc1ccc(-c2nc(-n3c(C)c(C(C)=O)c(C(C)=O)c3C)sc2C)cc1 | 78* | 101 | 100 | -2
Cc1[nH]c2ccccc2c1/C=N/Nc1ccc([N+](=O)[O-])cc1 | 0 | 91 | 24* | 43
CCOC(=O)CNC(=O)COc1coc(CN2CCN(c3ccc(F)cc3)CC2)cc1=O | 2 | 104 | 107 | 1
SMILES | GRK2 aptamer HTS | MEKK3 PB1 HTS | MEKK2 WT-MEK5 | MEKK2 mut-MEK5
CC(C)Oc1ccc(S(=O)(=O)N2CCCCC2)cc1NC(=O)C1=COCCO1 | 4 | · | · | ·
Cc1cc(C)c(C#N)c(N2CCCC2)n1 | 0 | · | · | ·
Cc1ccc(S(=O)(=O)Nc2cccc3ncccc23)s1 | 7 | 1.0*[inhibitor] | -1.0*[inhibitor] | -9
CC[C@]12c3[nH]c4cc(-c5ccco5)ccc4c3CCN1C(=O)[C@@H](CC(=O)NCCc1ccccn1)C[C@@H]2C(=O)N1CCN(C(=O)c2ccco2)CC1 | 43* | · | · | ·
COc1ccc(C(=O)c2cc([N+](=O)[O-])ccc2N2CCCC2)cc1 | 0 | 132* | 106 | 1
O=S(=O)(Nc1ccon1)c1ccc(Br)cc1 | 0 | 96 | 98 | -2
CCOc1ccccc1N1CCN(C(=S)NCc2ccccc2)CC1 | 0 | 84 | 92 | -1
